MazF activator: activators of E. coli MazEF toxin-antitoxin RNase, primary screen, biochemical, fluorescence, uHTS. Endoribonuclease toxin MazF (Escherichia coli (strain K12)), P0AE70. FAM/BHQ RNA-DNA oligo cleavage fluorescence, 5 h. activation, % at 20 µM. actives 0.32% (n = 350,000). AID 504720, 2011; in the data active means activation above about 50%
Target sequence (P0AE70 whole entry, looked up): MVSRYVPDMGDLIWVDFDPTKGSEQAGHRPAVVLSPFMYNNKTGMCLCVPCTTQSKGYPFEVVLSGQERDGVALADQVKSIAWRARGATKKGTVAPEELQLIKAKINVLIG
DUSP3 inh: VHR1 phosphatase inhibitors, primary screen, biochemical, absorbance, uHTS; inhibition, % at 13.3 µM; actives 0.52% (n = 290,000); recombinant VHR phosphatase, pNPP absorbance; in the data active means inhibition above about 50%
Target sequence (P51452 whole entry, looked up): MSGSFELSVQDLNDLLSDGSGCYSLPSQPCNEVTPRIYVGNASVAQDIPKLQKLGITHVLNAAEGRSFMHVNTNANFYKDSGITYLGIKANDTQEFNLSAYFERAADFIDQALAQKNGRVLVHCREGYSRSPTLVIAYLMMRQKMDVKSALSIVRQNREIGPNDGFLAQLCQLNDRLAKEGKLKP
BoNT F protease: BoNT/F light chain protease inhibitors, primary screen, biochemical, flow cytometry, MLPCN library. Botulinum neurotoxin type F light chain protease (Clostridium botulinum). inhibition, % at 10 µM. actives 0.22% (n = 360,000). Multiplex microsphere protease cleavage assay. AID 588497, 2011; in the data active means inhibition above about 35%, passing the limit was not always enough; inconclusive means no clear call, values can overlap the other calls
Bead autofluor: flagged as autofluorescent in microsphere protease counterscreen; compound autofluorescence counterscreen, microsphere flow cytometry; active compounds read high; fluorescence intensity (concentration not given with the values); actives 3.1% (n = 360,000); AID 624483; in the data active means fluorescence intensity above about 16000; inconclusive means no clear call, values can overlap the other calls
Anthrax LF prot: Bacillus anthracis LF protease inhibitors, primary screen, biochemical, multiplex microsphere, MLPCN library; multiplex microsphere protease cleavage assay; inhibition, % at 10 µM; actives 0.12% (n = 360,000); AID 588501, 2011
BoNT-A LC inh2: BoNT/A light chain protease inhibitors, primary screen, biochemical, flow cytometry, MLPCN library. multiplex microsphere protease substrate cleavage. inhibition, % at 10 µM. actives 0.17% (n = 360,000). Botulinum neurotoxin type A light chain protease (Clostridium botulinum A str. ATCC 3502). AID 588499, 2011
Each line names hits and unclear results; the compound was inactive in the other large screens. The list is not random: actives were taken first. Their share in the collection is about 4.1%. Unless noted, no stated cut-off is given here; in the data, active means inhibition above about 30%; inconclusive means no clear call, values can overlap the other calls; inactive means below that.

CC1=C(C(=O)N(C(C)C)C(C)C)CC(CC(=O)NCCc2ccccn2)C(=O)N1Cc1ccccc1 (configuration not stated)	none (no result: DUSP3 inh)
N=c1c(C(=O)NCc2ccc3c(c2)OCO3)cc2c(=O)n3ccccc3nc2n1Cc1cccnc1	Bead autofluor 24844
O=C(C1CC1)N1CCC(c2nc(-c3ccc(S(=O)(=O)N4CCCC4)cc3)no2)CC1	none
O=C(CSc1ncn[nH]1)Nc1c(F)cc(F)cc1Br	Bead autofluor 23998, BoNT-A LC inh2 inconclusive
Cc1ccc(-n2c(Cc3cccn3C)nnc2SCC(=O)Nc2ccc3c(c2)OCO3)cc1	Bead autofluor 24086
CCOC(=O)C1=CCN(S(=O)(=O)c2ccccc2Br)C1c1ccc(Cl)c(Cl)c1 (configuration not stated)	none (no result: MazF activator, DUSP3 inh)
CCCCN(C(=O)CNC(=O)c1ccco1)C(C(=O)NC1CCCCC1)c1cccnc1 (configuration not stated)	none
COCC(=O)Nc1nc2n(n1)C(c1ccc(Cl)cc1)CC(c1ccc(OC)cc1)N2 (configuration not stated)	none
COCCN(Cc1cn(C)nc1-c1ccc(Oc2ccccc2)cc1)C(C)C	BoNT F protease inconclusive
Cc1nc(N)sc1-c1nnc(SCC(=O)Nc2ccccc2C(F)(F)F)n1C	Bead autofluor 22790
Cc1ccc(S(=O)(=O)N2CCCOC2CNC(=O)C(=O)NC2CCCC2)cc1 (configuration not stated)	none
CCOC(=O)/C=C1/N(C)c2ccccc2C1(C)C	none
CN(C)c1cc(C(F)(F)F)nc(-c2ccccn2)n1	Bead autofluor 16157
CC(C)(C)OC(=O)N1CCC(C(=O)Nc2ccc(C(=O)NCc3ccccc3)cc2)CC1	none (no result: DUSP3 inh)
COc1ccc(CN2CCNCC2)cc1	DUSP3 inh 59.7
CCn1c(=O)n(CC)c2cc(S(=O)(=O)Nc3ccccc3C)c(C)cc21	Bead autofluor 23798, BoNT-A LC inh2 inconclusive
Cc1ccc(CC(=O)Nc2nccs2)cc1C	DUSP3 inh 57.6
CCS(=O)(=O)n1nc(-c2ccc(Cl)cc2)nc1SC	Bead autofluor 22674
Cc1ccn2c(NCc3ccc4c(c3)OCO4)c(-c3ccc(O)cc3)nc2c1	Bead autofluor 17253
CC(C)(C)SCCNC(=O)CN(c1ccc(F)cc1)S(C)(=O)=O	none
CC(=O)c1cc2c(cc1NS(=O)(=O)c1ccc(C)cc1)OCO2	Bead autofluor 20111
O=C1N(CN2CCN(c3cccc(Cl)c3)CC2)c2ccccc2C12OCCCO2	Bead autofluor 21061
CCOC(=O)C1=C(C)N(c2ccc(C)cc2)C(=O)/C1=C\c1cccs1	Bead autofluor 16417
O=S1(=O)CCN(C2CCCCCC2)CC1	none (no result: DUSP3 inh)
O=C(COC(=O)c1ccc([N+](=O)[O-])cc1)NC12CC3CC(CC(C3)C1)C2	none (no result: DUSP3 inh)
COCCOc1ccc(C(F)(F)F)cc1NC(=O)c1ccccc1	none
O=C(NCc1ccccc1)C(c1cccs1)N(C(=O)c1csnn1)C1CC1 (configuration not stated)	Bead autofluor 21285
COc1ccc2[nH]c(=O)c(C(c3nnnn3C3CCCC3)N(C)C3CCCCC3)cc2c1 (configuration not stated)	Bead autofluor 24246, BoNT-A LC inh2 inconclusive
Cc1ccc(C(=O)COC(=O)COc2ccccc2C)cc1	none
COc1ccc(OC(=O)CN2C(=O)C3C4CCC(C4)C3C2=O)cc1 (configuration not stated)	none
CCC(=NCc1ccc2c(c1)OCO2)c1c(O)n(C)c(=O)n(C)c1=O	none
CCc1cccc(C)c1NC(=O)COC(=O)Cc1ccccc1	none (no result: DUSP3 inh)
O=S(=O)(Nc1ccc(F)cc1)c1ccc(NS(=O)(=O)c2cccs2)cc1	none
CCC(=O)N1CCC(C)(C(=O)Nc2ccc3c(c2)OCO3)C1 (configuration not stated)	none (no result: MazF activator, DUSP3 inh)
O=C(C1CCN(S(=O)(=O)c2ccccc2)CC1)N1CCOCC1	Bead autofluor 16459, BoNT-A LC inh2 inconclusive
CC1(C)CC(NC(=O)Cc2ccc(Cl)cc2)CC(C)(C)N1	DUSP3 inh 53.3
CN1CCN(C(=O)CCCOc2ccc(Cl)cc2Cl)CC1	Bead autofluor 17214
CCCCn1nc(C(=O)N(C)CC(=O)Nc2ccc(F)c(F)c2F)ccc1=O	none (no result: DUSP3 inh)
CN(c1ccc(C(=O)NCc2ccc3c(c2)OCO3)cc1)S(C)(=O)=O	Bead autofluor 22044
CN=c1scc(-c2ccccc2F)n1/N=C(\C)c1cccnc1	DUSP3 inh 57.5
CCOC(=O)CSc1ccc2ccccc2n1	none
CC(C)(C)CC(C)(C)NC1=CC(=O)OC12CCCCC2	none
CCc1nnc(NC(=O)CCC(=O)Nc2ccccc2)s1	none
O=C(NNS(=O)(=O)c1ccccc1)Nc1ccc(F)cc1	none
COc1ccc(CNC(=O)C(c2cccs2)N(C(=O)c2csnn2)C2CC2)cc1 (configuration not stated)	Bead autofluor 24268
Cc1ccc(C(=O)CC(=O)c2cc(Cl)ccc2O)cc1	none
CCN(CC)C(=O)[C@H]1C[C@H](CC(=O)NC(C)(C)C)C(=O)N2CCc3c([nH]c4ccc(Cl)cc34)[C@]12C	none (no result: DUSP3 inh)
Cc1nc(N)sc1-c1csc(Nc2ccc(Cl)cn2)n1	Bead autofluor 16519
O=C1C=C(c2c(O)ccc3ccccc23)c2ccccc2C1=O	MazF activator 79.9 (no result: DUSP3 inh)
Cc1ccc2cc(C#N)c(N3CCCN(C(=O)C4CCCO4)CC3)nc2c1C (configuration not stated)	Bead autofluor 16171
CCOC(=O)c1cc2c(=O)n3ccccc3nc2n(Cc2ccc(Cl)cc2)c1=N	MazF activator active (no result: DUSP3 inh)
O=C(c1cccs1)N(Cc1ccccn1)Cc1ccco1	Bead autofluor 24079
COc1ccccc1NC(=O)CCN1C(=O)C2CC=CCC2C1=O (configuration not stated)	none
CNC(=S)N1N=C(c2ccc(Br)cc2)CC1c1ccc(N(C)C)cc1 (configuration not stated)	none
COc1ccc(C(C)C)cc1S(=O)(=O)Nc1ccc(Cl)cn1	Bead autofluor 22386, BoNT-A LC inh2 inconclusive
CCOc1ccc2nc(N3CCCC(C(=O)NC4CCCC4)C3)sc2c1 (configuration not stated)	DUSP3 inh 52.7
